# Measurements: the supplement of paper PMC10849652
# Targets with a hit are over-represented here; the source holds about 8,800 in all. About 0.5% of all pairs of compound and target were hits. Values without a mark were called inactive.
# Compound: CC(=O)c1cnc2ccc(-c3cc(Cl)c(O)c(Cl)c3)nc2c1N[C@H]1CC[C@H](CN(C)C)CC1
# Assay: log2 fold change, soluble protein after heating vs DMSO (PISA); higher = thermal stabilisation; K562 lysate, 10 uM; active = over 0.2 and 3.5 SD of the protein, either way, in both replicates (recomputed)
# How it was run: (§1)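 K562 pellets were dounce-homogenised in PBS pH 7.4 containing 1 mM MgCl2, and the crude extract, at 1 mg/mL protein, was exposed to 10 μM compound for 30 min. Aliquots were heated for 3 min across 48°C-58°C, pooled, brought to 0.5% NP-40 at 4°C and spun at 21,000xg for 90 min, with the supernatant taken as soluble protein. TMTpro 16plex LC-MS/MS with equalised channel sums quantified that protein. Values are log-two fold changes in thermal stability relative to solvent controls, taken from duplicates.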
# Sequence of UniProt Q96T76 (Q96T76 whole entry, looked up): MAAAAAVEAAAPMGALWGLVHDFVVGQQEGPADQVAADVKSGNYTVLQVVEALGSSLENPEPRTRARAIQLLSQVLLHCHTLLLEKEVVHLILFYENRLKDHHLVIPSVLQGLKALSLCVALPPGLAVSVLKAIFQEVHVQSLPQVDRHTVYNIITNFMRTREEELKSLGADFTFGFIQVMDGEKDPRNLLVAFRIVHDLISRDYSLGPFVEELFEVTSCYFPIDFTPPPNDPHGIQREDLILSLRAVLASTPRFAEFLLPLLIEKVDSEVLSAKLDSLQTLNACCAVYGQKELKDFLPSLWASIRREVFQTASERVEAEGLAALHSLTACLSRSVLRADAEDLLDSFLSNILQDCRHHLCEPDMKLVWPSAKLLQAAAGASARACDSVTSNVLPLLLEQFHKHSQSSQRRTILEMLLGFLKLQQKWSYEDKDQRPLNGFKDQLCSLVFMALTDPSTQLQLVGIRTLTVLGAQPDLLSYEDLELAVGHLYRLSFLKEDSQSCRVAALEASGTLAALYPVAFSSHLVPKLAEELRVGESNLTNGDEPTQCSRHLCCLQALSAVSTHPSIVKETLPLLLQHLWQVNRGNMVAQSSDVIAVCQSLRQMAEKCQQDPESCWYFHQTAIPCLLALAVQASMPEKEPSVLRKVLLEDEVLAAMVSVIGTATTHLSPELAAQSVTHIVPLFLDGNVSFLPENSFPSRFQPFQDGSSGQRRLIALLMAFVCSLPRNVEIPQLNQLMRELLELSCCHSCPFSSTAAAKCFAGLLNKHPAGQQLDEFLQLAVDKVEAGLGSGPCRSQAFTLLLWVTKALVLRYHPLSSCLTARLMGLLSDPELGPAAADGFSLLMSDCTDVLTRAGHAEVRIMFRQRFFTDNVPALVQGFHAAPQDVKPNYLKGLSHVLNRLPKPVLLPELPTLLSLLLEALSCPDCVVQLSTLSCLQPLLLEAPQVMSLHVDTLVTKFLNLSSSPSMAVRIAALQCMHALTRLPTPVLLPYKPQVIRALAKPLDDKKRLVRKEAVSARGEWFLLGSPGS
# Sequence of UniProt Q9H9A6 (Q9H9A6 whole entry, looked up): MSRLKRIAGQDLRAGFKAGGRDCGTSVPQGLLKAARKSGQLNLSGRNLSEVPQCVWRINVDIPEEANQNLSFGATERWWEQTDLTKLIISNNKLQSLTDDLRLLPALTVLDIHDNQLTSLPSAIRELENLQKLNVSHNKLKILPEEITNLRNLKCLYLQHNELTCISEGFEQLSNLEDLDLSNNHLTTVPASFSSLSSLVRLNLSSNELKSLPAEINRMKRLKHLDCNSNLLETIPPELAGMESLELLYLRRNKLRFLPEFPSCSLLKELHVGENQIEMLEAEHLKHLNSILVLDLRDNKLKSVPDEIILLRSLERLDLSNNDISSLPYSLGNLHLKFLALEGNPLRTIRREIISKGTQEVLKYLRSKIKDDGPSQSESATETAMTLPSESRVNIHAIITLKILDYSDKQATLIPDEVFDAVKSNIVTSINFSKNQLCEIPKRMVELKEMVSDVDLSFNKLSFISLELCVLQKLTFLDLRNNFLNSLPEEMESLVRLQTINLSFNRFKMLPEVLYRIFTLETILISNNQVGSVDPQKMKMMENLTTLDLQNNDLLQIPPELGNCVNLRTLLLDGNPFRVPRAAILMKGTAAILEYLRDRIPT
# Sequence of UniProt P45985 (P45985 whole entry, looked up): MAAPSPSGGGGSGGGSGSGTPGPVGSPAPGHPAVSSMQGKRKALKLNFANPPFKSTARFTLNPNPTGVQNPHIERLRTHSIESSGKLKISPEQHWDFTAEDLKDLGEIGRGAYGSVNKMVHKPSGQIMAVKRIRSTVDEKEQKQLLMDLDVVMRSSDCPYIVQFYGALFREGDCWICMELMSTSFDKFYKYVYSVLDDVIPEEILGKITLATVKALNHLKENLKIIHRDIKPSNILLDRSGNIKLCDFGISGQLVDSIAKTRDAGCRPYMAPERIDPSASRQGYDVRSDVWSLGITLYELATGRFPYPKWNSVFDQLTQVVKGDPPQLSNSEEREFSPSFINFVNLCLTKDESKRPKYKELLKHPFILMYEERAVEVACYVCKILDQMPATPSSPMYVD
# Sequence of UniProt Q9BTT4 (Q9BTT4 whole entry, looked up): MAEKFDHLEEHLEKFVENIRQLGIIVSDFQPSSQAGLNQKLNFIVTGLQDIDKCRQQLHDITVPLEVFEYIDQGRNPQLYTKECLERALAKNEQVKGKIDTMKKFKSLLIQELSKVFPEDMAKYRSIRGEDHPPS
# Sequence of UniProt Q66K74 (Q66K74 whole entry, looked up): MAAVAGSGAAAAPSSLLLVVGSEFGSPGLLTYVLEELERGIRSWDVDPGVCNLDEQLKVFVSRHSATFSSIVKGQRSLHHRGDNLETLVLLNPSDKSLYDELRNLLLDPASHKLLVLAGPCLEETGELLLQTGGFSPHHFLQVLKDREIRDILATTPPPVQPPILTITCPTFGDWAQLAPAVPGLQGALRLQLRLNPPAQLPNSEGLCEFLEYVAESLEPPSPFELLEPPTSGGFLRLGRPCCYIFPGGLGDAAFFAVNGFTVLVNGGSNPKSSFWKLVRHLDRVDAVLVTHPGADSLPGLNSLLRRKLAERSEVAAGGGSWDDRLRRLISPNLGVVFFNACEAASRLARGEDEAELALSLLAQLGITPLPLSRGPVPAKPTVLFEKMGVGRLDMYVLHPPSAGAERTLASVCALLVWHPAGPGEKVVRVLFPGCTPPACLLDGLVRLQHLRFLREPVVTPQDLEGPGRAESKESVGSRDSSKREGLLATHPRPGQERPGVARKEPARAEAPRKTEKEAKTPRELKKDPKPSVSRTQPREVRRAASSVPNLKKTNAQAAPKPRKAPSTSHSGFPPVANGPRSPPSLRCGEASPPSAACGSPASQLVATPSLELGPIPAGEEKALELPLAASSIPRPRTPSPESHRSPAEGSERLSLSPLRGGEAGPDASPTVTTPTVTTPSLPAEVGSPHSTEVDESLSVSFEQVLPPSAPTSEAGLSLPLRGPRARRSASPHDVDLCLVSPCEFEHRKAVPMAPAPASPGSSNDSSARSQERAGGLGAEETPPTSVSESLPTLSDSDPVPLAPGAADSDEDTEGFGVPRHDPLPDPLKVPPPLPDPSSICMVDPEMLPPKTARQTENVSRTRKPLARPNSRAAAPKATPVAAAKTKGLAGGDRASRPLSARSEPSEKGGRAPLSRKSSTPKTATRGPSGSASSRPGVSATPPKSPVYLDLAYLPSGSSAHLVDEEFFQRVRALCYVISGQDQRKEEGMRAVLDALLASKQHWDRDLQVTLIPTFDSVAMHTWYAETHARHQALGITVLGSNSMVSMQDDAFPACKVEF
# Sequence of UniProt Q9BVC4 (Q9BVC4 whole entry, looked up): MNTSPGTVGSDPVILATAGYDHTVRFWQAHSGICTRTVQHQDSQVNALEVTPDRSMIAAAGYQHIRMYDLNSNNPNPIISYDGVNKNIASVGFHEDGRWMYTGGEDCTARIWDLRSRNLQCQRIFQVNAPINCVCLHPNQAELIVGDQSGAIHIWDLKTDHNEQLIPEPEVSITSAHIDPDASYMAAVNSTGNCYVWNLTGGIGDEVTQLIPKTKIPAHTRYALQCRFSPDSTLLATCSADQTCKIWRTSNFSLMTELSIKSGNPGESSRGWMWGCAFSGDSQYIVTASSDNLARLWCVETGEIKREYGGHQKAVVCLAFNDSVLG
# Sequence of UniProt Q9NVC6 (Q9NVC6 whole entry, looked up): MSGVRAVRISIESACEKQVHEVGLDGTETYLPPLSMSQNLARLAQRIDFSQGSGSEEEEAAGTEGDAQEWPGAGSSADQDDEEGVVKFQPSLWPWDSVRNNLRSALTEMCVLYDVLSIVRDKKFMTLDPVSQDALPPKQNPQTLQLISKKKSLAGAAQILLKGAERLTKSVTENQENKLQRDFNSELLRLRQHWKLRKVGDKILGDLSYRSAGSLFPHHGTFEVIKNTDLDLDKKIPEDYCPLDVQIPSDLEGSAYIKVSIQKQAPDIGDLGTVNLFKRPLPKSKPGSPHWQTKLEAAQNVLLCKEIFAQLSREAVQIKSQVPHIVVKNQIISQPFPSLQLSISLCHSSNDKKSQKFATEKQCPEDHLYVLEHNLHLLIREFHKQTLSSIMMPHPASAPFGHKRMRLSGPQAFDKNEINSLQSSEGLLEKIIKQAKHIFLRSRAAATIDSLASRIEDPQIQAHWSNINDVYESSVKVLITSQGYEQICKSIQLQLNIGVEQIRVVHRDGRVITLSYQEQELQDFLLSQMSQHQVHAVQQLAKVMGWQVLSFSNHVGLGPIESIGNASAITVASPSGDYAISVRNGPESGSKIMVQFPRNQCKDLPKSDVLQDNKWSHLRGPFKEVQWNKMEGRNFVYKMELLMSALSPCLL
# Sequence of UniProt Q16644 (Q16644 whole entry, looked up): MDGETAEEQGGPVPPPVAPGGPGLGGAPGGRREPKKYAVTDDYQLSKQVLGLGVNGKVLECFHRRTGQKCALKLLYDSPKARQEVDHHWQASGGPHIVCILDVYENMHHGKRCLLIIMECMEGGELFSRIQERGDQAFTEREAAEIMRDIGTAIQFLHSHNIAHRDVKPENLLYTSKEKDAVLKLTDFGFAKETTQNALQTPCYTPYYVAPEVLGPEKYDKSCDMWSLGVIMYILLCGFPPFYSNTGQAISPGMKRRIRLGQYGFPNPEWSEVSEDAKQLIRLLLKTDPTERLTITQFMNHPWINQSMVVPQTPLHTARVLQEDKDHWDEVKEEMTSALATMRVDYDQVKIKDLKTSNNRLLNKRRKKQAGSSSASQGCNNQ
# Sequence of UniProt Q16539 (Q16539 whole entry, looked up): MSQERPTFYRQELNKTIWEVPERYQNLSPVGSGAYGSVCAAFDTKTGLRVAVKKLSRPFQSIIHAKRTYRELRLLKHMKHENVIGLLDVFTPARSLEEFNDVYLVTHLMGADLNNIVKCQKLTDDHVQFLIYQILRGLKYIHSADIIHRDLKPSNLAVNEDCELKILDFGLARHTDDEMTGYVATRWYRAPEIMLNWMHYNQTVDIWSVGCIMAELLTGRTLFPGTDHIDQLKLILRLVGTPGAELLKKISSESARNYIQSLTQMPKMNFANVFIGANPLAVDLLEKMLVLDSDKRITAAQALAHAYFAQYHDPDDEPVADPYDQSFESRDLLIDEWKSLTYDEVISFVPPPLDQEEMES
row,Target,log2 fold change
1,MAP1S (UniProt Q66K74),-0.026
2,MON2 isoform 5 (UniProt Q7Z3U7),0.001
3,LRPPRC (UniProt P42704),0.023
4,LBR (UniProt Q14739),-0.01
5,MAPK14 (UniProt Q16539),0.238
6,MLST8 (UniProt Q9BVC4),0.011
7,MMS19 isoform 8 (UniProt Q96T76),-0.011
8,KNL1 (UniProt Q8NG31),-0.014
9,KLC1 isoform 6 (UniProt Q07866),-0.012
10,MICU1 isoform 3 (UniProt Q9BPX6),-0.021
11,MOCS1 isoform 8 (UniProt Q9NZB8),0.08
12,KLHL36 (UniProt Q8N4N3),-0.047
13,MAP2K4 isoform 2 (UniProt P45985),0.316
14,MED17 (UniProt Q9NVC6),0.003
15,MAP2K5 (UniProt Q13163),-0.013
16,LRWD1 (UniProt Q9UFC0),-0.009
17,MCMBP (UniProt Q9BTE3),-0.007
18,MRPL15 (UniProt Q9P015),-0.078
19,MAST4 (UniProt O15021),0.423 (active)
20,MBLAC2 (UniProt Q68D91),-0.005

row,Target,log2 fold change
1,KNSTRN (UniProt Q9Y448),0.018
2,MAP4K4 isoform 3 (UniProt O95819),-0.021
3,MACROD1 (UniProt Q9BQ69),0.015
4,MAPK9 (UniProt P45984),0.234 (active)
5,LRRC40 (UniProt Q9H9A6),0.011
6,MRPL10 isoform 2 (UniProt Q7Z7H8),-0.013
7,"MICB, A0A140T979",0.317
8,LIG3 (UniProt P49916),0.007
9,MAPKAPK3 (UniProt Q16644),0.026
10,KIF2C (UniProt Q99661),0.014
11,LRCH3 (UniProt Q96II8),-0.016
12,LYAR (UniProt Q9NX58),-0.035
13,MGST1 (UniProt P10620),0.039
14,KLC4 isoform 3 (UniProt Q9NSK0),0.012
15,MAPKAPK5 (UniProt Q8IW41),-0.008
16,MED10 (UniProt Q9BTT4),-0.087
17,LPIN1 isoform 7 (UniProt Q14693),0.07
18,KIF21A isoform 5 (UniProt Q7Z4S6),-0.002
19,MAP2K1 (UniProt Q02750),0.519 (active)

# Compound: CC(C)(C)Cn1c(N)nc2ccc(-c3[nH]c(C(C)(C)C)nc3-c3ccc(F)cc3)nc21 [ralimetinib]
# Assay: as above
# How it was run: as §1
row,Target,log2 fold change
1,MAP1S (UniProt Q66K74),0.004
2,MON2 isoform 5 (UniProt Q7Z3U7),0.017
3,LRPPRC (UniProt P42704),0.027
4,LBR (UniProt Q14739),0.019
5,MAPK14 (UniProt Q16539),1.16 (active)
6,MLST8 (UniProt Q9BVC4),-0.038
7,MMS19 isoform 8 (UniProt Q96T76),0.022
8,KNL1 (UniProt Q8NG31),0.012
9,KLC1 isoform 6 (UniProt Q07866),0.019
10,MICU1 isoform 3 (UniProt Q9BPX6),0.023
11,MOCS1 isoform 8 (UniProt Q9NZB8),-0.066
12,KLHL36 (UniProt Q8N4N3),0.092
13,MAP2K4 isoform 2 (UniProt P45985),-0.029
14,MED17 (UniProt Q9NVC6),0
15,MAP2K5 (UniProt Q13163),0.103
16,LRWD1 (UniProt Q9UFC0),0.004
17,MCMBP (UniProt Q9BTE3),0.016
18,MRPL15 (UniProt Q9P015),-0.024
19,MAST4 (UniProt O15021),0.04
20,MBLAC2 (UniProt Q68D91),0.069

row,Target,log2 fold change
1,KNSTRN (UniProt Q9Y448),0.027
2,MAP4K4 isoform 3 (UniProt O95819),-0.065
3,MACROD1 (UniProt Q9BQ69),0.098
4,MAPK9 (UniProt P45984),0.366 (active)
5,LRRC40 (UniProt Q9H9A6),0.019
6,MRPL10 isoform 2 (UniProt Q7Z7H8),0.047
7,"MICB, A0A140T979",-0.037
8,LIG3 (UniProt P49916),0.063
9,MAPKAPK3 (UniProt Q16644),0.006
10,KIF2C (UniProt Q99661),0.048
11,LRCH3 (UniProt Q96II8),-0.004
12,LYAR (UniProt Q9NX58),-0.011
13,MGST1 (UniProt P10620),0.054
14,KLC4 isoform 3 (UniProt Q9NSK0),0.008
15,MAPKAPK5 (UniProt Q8IW41),-0.024
16,MED10 (UniProt Q9BTT4),-0.015
17,LPIN1 isoform 7 (UniProt Q14693),0.035
18,KIF21A isoform 5 (UniProt Q7Z4S6),0.015
19,MAP2K1 (UniProt Q02750),-0.021
